PubChem BioAssay (NCATS)
Several values for one entry are separate records, joined by “and”; a condition that tells them apart may be missing. Equal entries are not always repeated. Records with an inconclusive call do not appear. Activity calls are given as the source filed them. Unless noted, calls follow the shape of the dose curve; as a rule, active = well fitted curve in the direction sought with a large enough effect; inconclusive = small, poorly fitted or top-dose-only effect, or another doubt; inactive = no such curve, though single readings can be large; an effect the other way counts as inactive or inconclusive.

Key:
[1] = qHTS profiling of the MIPE4 collection as inhibitors of Plasmodium falciparum (3D7) proliferation (AID 743344; call rule not given here;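 also: scaled between DMSO vehicle wells and 0.29 µM artemisinin as full inhibition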); conditions: P. falciparum 3D7 in erythrocytes, SYBR Green DNA fluorescence, 72 h; at 28.5 µM unless noted
How it was run: (§1)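 Erythrocytes infected with P. falciparum (0.3% parasitemia, 2.5% hematocrit) incubated with compounds 72 h at 37 C, 5% CO2. Lysis with saponin/Triton buffer containing SYBR Green I, overnight at room temperature in the dark; DNA fluorescence (485/535 nm) normalised to 0.29 uM artemisinin and DMSO.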

[2] = qHTS profiling of the MIPE4 collection as inhibitors of Plasmodium falciparum (DD2) proliferation (AID 743345; call rule not given here); conditions: P. falciparum Dd2 in erythrocytes, SYBR Green DNA, 72 h; at 28.5 µM unless noted
How it was run: as §1

[3] = qHTS profiling of the MIPE4 collection as inhibitors of Plasmodium falciparum (DD2) proliferation (Rep 2) (AID 743346; call rule not given here); conditions: P. falciparum Dd2 in erythrocytes, SYBR Green DNA, 72 h; at 28.5 µM unless noted
How it was run: as §1

[4] = qHTS profiling of the MIPE4 collection as inhibitors of Plasmodium falciparum (HB3) proliferation (AID 743347; call rule not given here;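 also: plate controls were DMSO vehicle wells for no effect and artemisinin wells for full effect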); conditions: P. falciparum HB3 in erythrocytes, SYBR Green DNA, 72 h; at 28.5 µM unless noted
How it was run: as §1

[5] = High-throughput drug toxicity screening in the BPDCN cell line Gen2.2 (AID 1224824; call rule not given here;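 also: cells exposed to compounds for 48 h before reading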); conditions: Gen2.2 BPDCN cells; at 45.8 µM (top of the series) unless noted
How it was run: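 Readout is ATP luminescence from Gen2.2 cells after two days of drug exposure in serum-containing medium at 37 °C. Values express percent activity, with vehicle defining full signal and 9.2 uM bortezomib defining zero.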

[6] = High-throughput drug toxicity screening in the BPDCN cell line Cal-1 (AID 1224825; call rule not given here); conditions: Cal-1 BPDCN cell viability, qHTS; at 45.8 µM (top of the series) unless noted
How it was run: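 Cal-1 cells, 500 per well in phenol-red-free RPMI with 10% FBS, exposed to compounds for 48 hours at 37C, 5% CO2. Viability read by CellTiter-Glo luminescence; percent activity normalized to DMSO (100%) and 9.2 uM bortezomib final (0%).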

[7] = qHTS assay for measurement of the activity of small molecule inhibitors on Zika virus induced Caspase-3 activity in human iPSC derived neural progenitor cells (hNPCs) (AID 1224857); also: % of control where 0% means no effect; nearly all actives have a fitted effect of over 65% in size
How it was run: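 hNPCs seeded 350 cells/well, cultured 16–20 h; compounds added 1 h before ZIKV (2 FFU/cell), 37 C 6 h. Caspase-Glo 3/7 luminescence after 30 min RT; % inhibition from induction scaled to uninfected (0%) and infected (100%) wells.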

[8] = qHTS assay for measurement of the activity of small molecule inhibitors on Zika virus induced Caspase-3 activity in human astrocytoma cells (AID 1224859);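 also: plate controls were ZIKV-infected untreated cells for no effect and uninfected cells for full effect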
How it was run: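 Luminescence read-out (Caspase-Glo 3/7, 30 min RT) of caspase activity in SNB-19 cells infected 6 h with ZIKV, 2 FFU/cell, after 1 h compound pretreatment; % inhibition from induction normalised to uninfected (0%) and infected (100%) wells.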

[9] = qHTS Screen of the MIPE 4.0 Collection Against Ewings Sarcoma (RDES) (AID 1259252); also: nearly all actives have a fitted effect of over 35% in size; also: potency is read from the fitted curve at half-maximal effect
How it was run: (§2)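 Dose series incubated 48 h with cells in RPMI plus 5% FBS, glutamine and penicillin/streptomycin; cell viability then quantified via CellTiter-Glo.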

[10] = qHTS Screen of the MIPE 4.0 Collection Against Ewings Sarcoma (EW8) (AID 1259255); also: nearly all actives have a fitted effect of over 35% in size; also: potency is read from the fitted curve at half-maximal effect;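 as to viability: 100% = DMSO-treated cells and 0% = medium-only wells without cells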
How it was run: as §2

[11] = qHTS Screen of the MIPE 4.0 Collection Against Ewings Sarcoma (TC32) (AID 1259256); also: nearly all actives have a fitted effect of over 45% in size; also: potency is read from the fitted curve at half-maximal effect
How it was run: as §2

[12] = qHTS Assay for Identifying Gametocytocidal Compounds (AID 743244);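 also: % is scaled to controls: 0 for no effect and ±100 for the full control effect; actives lower the fluorescent signal which means gametocytes are killed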; conditions: P. falciparum 3D7 stage III-V gametocytes, alamarBlue, 72 h; max response: stronger effect = lower value
How it was run: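 P. falciparum 3D7 stage III–V gametocytes (20,000 cells/well) were exposed to compounds for 72 h at 37 °C, 5% CO2. AlamarBlue was then added for 24 h; decreased resorufin fluorescence (Ex 525/Em 598 nm) indicated loss of viability.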

[13] = qHTS assay to identify small molecule inhibitors of chordoma cells - UCH-1 (AID 1259355); also: % is scaled to controls: 0 for no effect and ±100 for the full control effect; nearly all actives have a fitted effect of over 55% in size
How it was run: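 Cells (800/well) were seeded and left overnight at 37 C, 5% CO2, then treated with drugs at 15 concentrations plus a combination mix of auranofin, camptothecin, doxorubicin, rubitecan and topotecan. Viability after 48hr was read by CellTiter-Glo luminescence.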

[14] = qHTS Screen of the MIPE 4.0 Collection Against Ewings Sarcoma (TC71) (AID 1259253); also: nearly all actives have a fitted effect of over 40% in size; also: potency is read from the fitted curve at half-maximal effect
How it was run: as §2

[15] = target: Hexokinase-4 (Homo sapiens) + Glucokinase regulatory protein (Homo sapiens) (UniProt P35557+Q14397); assay: qHTS assay for inhibitors of recombinant human GCK-GKRP interaction: HTRF assay (AID 743207);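 also: 0% = DMSO with GCK present and -100% = DMSO wells lacking GCK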
Chain of Hexokinase-4 (Homo sapiens) + Glucokinase regulatory protein (Homo sapiens) (P35557 whole entry, looked up): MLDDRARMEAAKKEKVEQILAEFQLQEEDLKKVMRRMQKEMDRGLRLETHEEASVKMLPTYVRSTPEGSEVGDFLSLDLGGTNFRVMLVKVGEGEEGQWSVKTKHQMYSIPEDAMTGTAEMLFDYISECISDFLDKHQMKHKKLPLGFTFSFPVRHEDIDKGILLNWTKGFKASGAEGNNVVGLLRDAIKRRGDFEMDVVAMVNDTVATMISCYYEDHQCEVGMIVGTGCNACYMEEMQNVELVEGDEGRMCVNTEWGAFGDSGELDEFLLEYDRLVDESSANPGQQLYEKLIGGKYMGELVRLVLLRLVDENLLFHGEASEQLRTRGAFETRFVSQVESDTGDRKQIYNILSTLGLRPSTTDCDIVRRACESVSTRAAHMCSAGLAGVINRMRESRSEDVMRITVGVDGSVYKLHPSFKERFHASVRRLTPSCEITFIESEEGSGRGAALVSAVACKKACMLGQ
Chain of Hexokinase-4 (Homo sapiens) + Glucokinase regulatory protein (Homo sapiens) (Q14397 whole entry, looked up): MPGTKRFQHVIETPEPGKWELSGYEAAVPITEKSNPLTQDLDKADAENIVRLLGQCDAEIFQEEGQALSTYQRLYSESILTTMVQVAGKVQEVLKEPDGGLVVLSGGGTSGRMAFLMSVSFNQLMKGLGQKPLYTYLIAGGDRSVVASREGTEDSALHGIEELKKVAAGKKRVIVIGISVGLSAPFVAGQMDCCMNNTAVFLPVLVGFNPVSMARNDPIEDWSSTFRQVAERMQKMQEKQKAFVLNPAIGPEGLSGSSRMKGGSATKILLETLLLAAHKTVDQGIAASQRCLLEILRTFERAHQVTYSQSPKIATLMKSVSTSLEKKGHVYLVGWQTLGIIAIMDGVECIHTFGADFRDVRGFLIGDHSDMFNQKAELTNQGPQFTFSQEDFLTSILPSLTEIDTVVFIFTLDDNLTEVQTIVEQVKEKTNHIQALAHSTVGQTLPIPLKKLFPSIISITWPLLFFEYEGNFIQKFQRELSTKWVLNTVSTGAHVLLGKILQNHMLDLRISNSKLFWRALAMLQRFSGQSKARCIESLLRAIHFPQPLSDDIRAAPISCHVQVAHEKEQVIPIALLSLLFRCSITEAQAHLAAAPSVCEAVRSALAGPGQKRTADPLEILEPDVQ
How it was run: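 Titration screening format: recombinant GST-GCK and FLAG-GKRP at 5 nM, S6P at 2 uM, labelled anti-tag antibodies, 60 min at RT, dual-wavelength HTRF readout.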

[16] = qHTS assay for cell viability of HEK293 cells (AID 743288); conditions: ATP luminescence (CellTiter-Glo), 18 h; max response: stronger effect = lower value; also: % is scaled to controls: 0 for no effect and ±100 for the full control effect; nearly all actives have a fitted effect of over 50% in size
How it was run: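 Luminescent ATP quantitation served as the viability read-out. Cells (parental HEK293, 2,000/well) received compounds after at least 5 h at 37 C and were exposed for 18 h before a 30 min room-temperature reagent step.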

[17] = qHTS assay for cell viability of the p53RE-bla HCT-116 cell line (AID 743292); also: % is scaled to controls: 0 for no effect and ±100 for the full control effect; nearly all actives have a fitted effect of over 55% in size
How it was run: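 CellSensor p53RE-bla HCT-116 cells (4,000/well) pre-incubated 5 h at 37 C, then exposed to compounds in DMSO for 16 h at 37 C. Viability read as ATP content by CellTiter-Glo luminescence after 30 min at room temperature.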

SMILES | parasite growth, % of DMSO control [1] | parasite growth remaining, % of DMSO control (lower = more inhibition) [2] | parasite growth, % of control (lower = inhibition) [3] | growth, % of control [4] | cell viability, % of control (lower = more cytotoxic) [5] | viability (% of control) [6] | Potency [7] | Potency [8] | Potency [9] | Potency [10] | Potency [11] | max response [12] | Potency [13] | Potency [14] | outcome [15] | max response [16] | Potency [17]
O=C(NCC1CN(c2ccc(N3CCOCC3=O)cc2)C(=O)O1)c1ccc(Cl)s1 (stereo unspecified) | 74.4% | 94.4% | 80.7% | 59.9% | 29.6% | 48.9% | inactive | inactive | inactive | inactive | inactive | – | – | – | – | – | –
CN1CCN(c2c(F)cc3c(=O)c(C(=O)O)cn(CCF)c3c2F)CC1 | 86.6% | 95.4% | 106% | 99% | 140% | 98.4% | inactive | inactive | inactive | inactive | inactive | 1.63% (inactive) | inactive | – | – | – | –
Clc1ccccc1CN1CCc2sccc2C1 | – | – | – | – | 91.7% | 45.9% | – | inactive | inactive | inactive | inactive | – | – | inactive | – | – | –
CC1CC2C3CCC4=CC(=O)C=C[C@]4(C)[C@@]3(F)[C@@H](O)C[C@]2(C)[C@@]1(O)C(=O)CO (stereo partly specified) | 85.2% | 90.6% | 85.8% | 102% | 115% | 56.6% | inactive | inactive | inactive | inactive | inactive | 8.59% (inactive) | – | – | inactive | – | –
CC[C@H](C)C(=O)O[C@H]1C[C@@H](C)C=C2C=C[C@H](C)[C@H](CC[C@@H]3C[C@@H](O)CC(=O)O3)[C@H]21 | 73.9% | 103% | – | 85.6% | 8.11% | 84.4% | inactive | inactive | 18.7 µM (active) | – | 7.43 µM (active) | 4.74% (inactive) | – | 14.8 µM (active) | – | -9.34% (inactive) | inactive
CC(C)NCC(O)c1ccc(NS(C)(=O)=O)cc1 (stereo unspecified) | 44.4% | 94.6% | 30.5% | 52.5% | 203% | 120% | inactive | inactive | 5.9 µM (active) | 16.6 µM (active) | – | -0.473% (inactive) and -8.06% (inactive) and 37.8% (inactive) | inactive | – | inactive | – | –
Oc1c(Cl)cc(Cl)c2cccnc12 | 123% | 94.2% | 45.4% | 347% | 10.5% | 9.09% | – | inactive | 13.2 µM (active) | 8.33 µM (active) | 7.43 µM (active) | – | – | 10.5 µM (active) | – | – | –
CCC(=O)O[C@]1(C(=O)CCl)[C@@H](C)C[C@H]2[C@@H]3CCC4=CC(=O)C=C[C@]4(C)[C@@]3(F)[C@@H](O)C[C@@]21C | 6.83% | 55.4% | 8.54% | 8.53% | 44.1% | 47.1% | – | inactive | inactive | inactive | inactive | 4.44% (inactive) | – | inactive | – | – | –
Nc1nc(F)nc2c1ncn2[C@@H]1O[C@H](CO)[C@@H](O)[C@@H]1O | – | 19.5% | – | – | 9.4% | 3.53% | – | inactive | 0.59 µM (active) | 0.469 µM (active) | 1.32 µM (active) | 0.368% (inactive) and 0.376% (inactive) | inactive | 0.372 µM (active) | – | – | –
C[C@@H]1C[C@H]2[C@@H]3CCC4=CC(=O)C=C[C@]4(C)[C@@]3(Cl)[C@@H](O)C[C@]2(C)[C@@]1(OC(=O)c1ccco1)C(=O)CCl | 5.2% | 7.88% | 10.6% | 6.95% | 4.47% | 6.87% | – | inactive | 3.72 µM (active) | 11.8 µM (active) | 11.8 µM (active) | – | inactive | 4.69 µM (active) | – | – | –
CCOCC(O)COc1ccc(NC(=O)CC[S+](C)C)cc1 (stereo unspecified) | 84% | 103% | 97.7% | 99.4% | 120% | 110% | – | inactive | inactive | inactive | inactive | 2.79% (inactive) | inactive | – | – | – | –
Nc1nc(N)nc(-c2cc(Cl)ccc2Cl)n1 | 83.2% | 88.9% | 128% | 97.7% | 126% | 98% | – | inactive | inactive | inactive | inactive | 11.2% (inactive) | inactive | inactive | – | – | –
Cc1oc(=O)oc1CN1CCN(c2cc3c(cc2F)c(=O)c(C(=O)O)c2n3C(C)S2)CC1 (stereo unspecified) | 24.1% | 12.9% | 9.67% | 24.3% | 162% | 103% | – | inactive | inactive | inactive | – | 2.62% (inactive) | – | – | – | – | –
COc1ccc(C(=O)CC(=O)c2ccc(C(C)(C)C)cc2)cc1 | 9.04% | 88.2% | 6.24% | 2.68% | 5.71% | 5.54% | – | inactive | 1.05 µM (active) | 2.09 µM (active) | 1.66 µM (active) | – | – | 1.66 µM (active) | – | – | –
Cc1onc(-c2ccccc2Cl)c1C(=O)N[C@@H]1C(=O)N2[C@@H]1SC(C)(C)[C@@H]2C(=O)O | 86.7% | 94.6% | – | 108% | 168% | 97.4% | – | inactive | inactive | inactive | inactive | – | inactive | – | – | – | –
